Unmarked numbers belong to inactive results.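 How the source made its calls: active means Inhibition of the Kir2.1 potassium channel over 30% at some tested dose, plus a fitted dose response curve; inactive means no Kir2.1 inhibition at any dose, or no curve fitted.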

The target in this assay is Inward rectifier potassium channel 2 (Mus musculus) (UniProt P35561). The assay is described as follows: off-target blockade of inward rectifier Kir2.1 – cell-based, FluxOR thallium flux, CRC round 2, selectivity assay for KCNK9 inhibitor project, SAR follow-up (AID 540321). Conditions: Kir2.1-expressing cells; series mostly up to 30 µM; fluorescence ratio, lower = inhibition: at the top concentration.
Sequence of Inward rectifier potassium channel 2 (Mus musculus) (P35561 whole entry, looked up): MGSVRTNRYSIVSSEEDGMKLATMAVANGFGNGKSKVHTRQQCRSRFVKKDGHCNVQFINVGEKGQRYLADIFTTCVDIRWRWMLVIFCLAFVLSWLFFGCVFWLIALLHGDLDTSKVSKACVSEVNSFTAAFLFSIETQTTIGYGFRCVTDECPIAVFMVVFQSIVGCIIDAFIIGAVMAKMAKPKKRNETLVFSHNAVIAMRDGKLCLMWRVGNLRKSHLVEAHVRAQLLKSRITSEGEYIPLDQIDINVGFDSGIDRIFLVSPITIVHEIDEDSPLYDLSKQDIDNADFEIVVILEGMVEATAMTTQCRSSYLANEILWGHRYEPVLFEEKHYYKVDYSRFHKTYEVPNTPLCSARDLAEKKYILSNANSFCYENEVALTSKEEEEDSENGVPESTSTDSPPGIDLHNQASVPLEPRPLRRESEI
As for `O=C(Nc1cccc(NC(=O)c2ccncc2)c1)c1ccccc1`, the “fluorescence ratio, lower = inhibition” value is 1.54.
With `CC(C1CC2CCC1C2)n1c(-c2ccc(Cl)cc2)n[nH]c1=S` (stereo not given) the figure was 1.69; with `CCOc1ccccc1NC(=O)c1cccc(NC(=O)c2ccccc2OC)c1`, 1.95; with `COc1ccccc1NC(=O)c1cccc(NC(=O)CC2CCCC2)c1`, 1.81.
With `Cc1cccc(C(=O)Nc2cccc(NC(=O)c3ccc(C(C)(C)C)cc3)c2)c1` the figure was 1.67; with `CCOc1ccccc1NC(=O)c1cccc(NC(=O)c2cccc(C)c2)c1`, 1.76; with `O=C(Nc1cccc(NC(=O)c2cccc(Cl)c2)c1)c1ccccc1`, 1.25.
On to `COc1ccc(-c2n[nH]c(=S)n2C(C)C2CC3CCC2C3)cc1` (stereo not given), for which the “fluorescence ratio, lower = inhibition” value was 1.69.
With `O=C(Nc1cccc(NC(=O)c2ccsc2)c1)c1ccccc1` the figure was 1.81; with `CCOc1ccccc1NC(=O)c1cccc(C(=O)NC2CCCC2)c1`, 1.88.
With `COc1ccccc1NC(=O)c1cccc(NC(=O)c2ccccc2)c1`, the “fluorescence ratio, lower = inhibition” value was 1.83.
Consider `Cc1cccc(C(=O)Nc2cccc(NC(=O)c3ccccc3OC(F)(F)F)c2)c1`, for which the “fluorescence ratio, lower = inhibition” value was 1.76.
The result for `Cc1ccccc1C(=O)Nc1cccc(NC(=O)c2ccccc2)c1` reads 1.71; that for `Cc1ccc(-c2n[nH]c(=S)n2C(C)C2CC3CCC2C3)cc1` (stereo not given), 1.91; that for `CCOc1ccccc1NC(=O)c1cccc(NC(=O)c2ccccc2OC(F)(F)F)c1`, 1.71.
The result for `Cc1cccc(C(=O)Nc2ccccc2NC(=O)c2ccccc2)c1` reads 1.62.
With `Cc1cccc(C(=O)Nc2cccc(NC(=O)C3CCCCC3)c2)c1` the figure was 1.5; with `Cc1cccc(C(=O)Nc2cccc(NC(=O)c3ccccc3Cl)c2)c1`, 1.57; with `CCOc1ccc(NC(=O)c2cccc(NC(=O)C3CCCC3)c2)cc1`, 1.78.
`O=C(Nc1cccc(NC(=O)c2ccc(Cl)cc2)c1)c1ccccc1`: the “fluorescence ratio, lower = inhibition” value is 1.31.
For `CC(C)(C)c1ccc(C(=O)Nc2cccc(NC(=O)c3ccccc3)c2)cc1`, the “fluorescence ratio, lower = inhibition” value is 1.33.
The result for `Cc1cccc(C(=O)Nc2cccc(NC(=O)c3cccs3)c2)c1` reads 1.54.
With `CCOc1ccccc1NC(=O)c1cccc(NC(=O)c2ccc(C)cc2)c1` the figure was 1.86; with `COc1ccccc1C(=O)Nc1cccc(NC(=O)c2ccccc2C(C)C)c1`, 1.72.
For the compound `CC(C1CC2CCC1C2)n1c(-c2ccccc2)n[nH]c1=S` (stereo not given), the “fluorescence ratio, lower = inhibition” value was 1.46.
With `Cc1cccc(C(=O)Nc2cccc(NC(=O)c3ccccc3C(F)(F)F)c2)c1` the figure was 1.51; with `CC(C1CC2CCC1C2)n1c(-c2cccc(Cl)c2)n[nH]c1=S` (stereo not given), 1.62.
As to `COc1ccccc1NC(=O)c1cccc(NC(=O)c2ccccc2OC)c1`, the “fluorescence ratio, lower = inhibition” value is 1.93.
The result for `COc1ccccc1C(=O)Nc1cccc(NC(=O)c2ccccc2C)c1` reads 1.71; that for `Cc1cccc(S(=O)(=O)Nc2cccc(NC(=O)c3ccccc3)c2)c1`, 1.58; that for `Cc1cccc(-c2n[nH]c(=S)n2C(C)C2CC3CCC2C3)c1` (stereo not given), 1.66.
As for `CCOc1ccccc1NC(=O)c1cccc(NC(=O)C(C)(C)C)c1`, the “fluorescence ratio, lower = inhibition” value is 1.83.
With `S=c1[nH]nc(-c2ccco2)n1CC1CCCCC1` the figure was 1.26; with `CC(C1CC2CCC1C2)n1c(-c2ccsc2)n[nH]c1=S` (stereo not given), 1.42; with `O=C(Nc1cccc(NC(=O)C2CCCCC2)c1)c1ccccc1`, 1.75.

These data come from PubChem BioAssay AID540321 (Johns Hopkins Ion Channel Center, 2011).
